In PubChem BioAssay (NCI) one finds growth inhibition data, which are given here for 21 compounds.

The structures appear in SMILES notation. About 79,000 compounds went through this panel and 15% of them were active in at least one assay; those are over-represented in the sample as a whole. Values without a mark were called inactive. Active and inactive are the calls of the source. Cut-off read from the data, not from the text of the source: active = growth inhibition above about 70%; inactive = the rest.

A short description of experiment [1]: NCI Yeast Anticancer Drug Screen. Data for the rad50 strain (AID 155).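 Note: 0% = growth of vehicle-only cultures of the same strain.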 Particulars: S. cerevisiae rad50 strain growth inhibition; at 50.0 µM; stronger effect = higher value. The method in brief:
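Relative growth inhibition (compound vs vehicle) was measured in yeast with a defined repair-gene alteration.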

Experiment [2] is described as follows: NCI Yeast Anticancer Drug Screen. Data for the mec2-1 strain (AID 157). Particulars: S. cerevisiae mec2-1 strain, at 50.0 µM, stronger effect = higher value. Summed up:
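Mutant yeast (mec2-1) grown with compound; growth inhibition relative to vehicle control reported.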

The nature of experiment [3]: NCI Yeast Anticancer Drug Screen. Data for the sgs1 mgt1 strain (AID 161).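 Note: 0% = growth of cultures given vehicle only.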 Particulars: S. cerevisiae sgs1 mgt1 strain, at 50.0 µM, stronger effect = higher value. The method in brief:
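Percent growth inhibition was derived by comparing compound-exposed mutant yeast with vehicle-exposed cultures. The strain carries alterations in DNA damage repair.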

Experiment [4] is described as follows: NCI Yeast Anticancer Drug Screen. Data for the cln2 rad14 strain (AID 165).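 Note: 0% = growth equal to vehicle treated cultures.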 Particulars: S. cerevisiae cln2 rad14 strain, at 50.0 µM, stronger effect = higher value. Summed up:
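Readout is yeast growth inhibition versus vehicle-treated controls, using a strain with cln2 and rad14 alterations exposed to compound.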

A short description of experiment [5]: NCI Yeast Anticancer Drug Screen. Data for the bub3 strain (AID 167). Particulars: S. cerevisiae bub3 mutant strain, at 50.0 µM, stronger effect = higher value. Summed up: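 Screening used yeast with an engineered genetic alteration affecting cell cycle control. Compound-exposed cultures were compared with vehicle cultures, and reduced growth was taken as inhibition.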

The nature of experiment [6]: NCI Yeast Anticancer Drug Screen. Data for the mlh1 rad18 strain (AID 175). Particulars: S. cerevisiae mlh1 rad18 strain growth inhibition; at 50.0 µM; stronger effect = higher value. Summed up: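 Genetically defined yeast (DNA repair-deficient) exposed to compounds; growth inhibition determined relative to vehicle.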

For `CCc1cccc(C)c1NC(=O)CCc1nnc2s/c(=C\c3cccc4ccccc34)c(=O)n12`, the growth inhibition was 25.6% in experiment [1]; 16.5% in experiment [2]; 19.8% in experiment [3]; 24.5% in experiment [4]; 2.1% in experiment [5]; 33.2% in experiment [6].
On to `CC(C)CC(C)(O)C#CC(C)(O)CC(C)C` (stereo unspecified), for which the growth inhibition in experiment [1] was -1.8%; in experiment [2], -25.4%; in experiment [3], -12.7%; in experiment [4], -31.4%; in experiment [5] it was 4.55%; in experiment [6], -22.2%.
With `Nc1cc2c(O)cc(S(=O)(=O)O)cc2cc1S(=O)(=O)O`, the growth inhibition in experiment [1] was -5.9%; in experiment [2] it was 8.15%; in experiment [3] it was 2.35%; in experiment [4] it was 14.1%; in experiment [5] it was 34.2%; in experiment [6], -4.3%.
In the case of `C=CCSC(C)=O`, the growth inhibition in experiment [1] was -3.4%; in experiment [2] it was -0.05%; in experiment [3], 13.9%; in experiment [4], 7.6%; in experiment [5] it was -7.8%; in experiment [6] it was -6.8%.
`CCN(CC)CCOB(c1cccc2ccccc12)c1cccc2ccccc12`: the growth inhibition in experiment [1] is 39.6%; in experiment [2], 24.4%; in experiment [3] it was 17.1%; in experiment [4] it was 26.8%; in experiment [5], -3.4%; in experiment [6] it was 43.8%.
Take `CCC(C)NC(=O)c1ccccc1` (stereo unspecified): the growth inhibition in experiment [1] was 16.8%; in experiment [2] it was 17.7%; in experiment [3], 7.8%; in experiment [4] it was -34.5%; in experiment [5], 1.75%; in experiment [6] it was 15.3%.
With `Cc1cc(Cl)c(Cl)cc1NC(=O)C(Br)C(Br)c1ccccc1` (stereo unspecified), the growth inhibition is 75.8% (active) in experiment [1]; 71.3% (active) in experiment [2]; 74.3% (active) in experiment [3]; 68.7% in experiment [4]; 78.5% (active) in experiment [5]; 82.2% (active) in experiment [6].
Consider `CCOc1nc2c(c(=O)n(C)c(=O)n2C)n1C`, for which the growth inhibition in experiment [1] was 26.9%; in experiment [2] it was -7.55%; in experiment [3], -6.25%; in experiment [4], 8%; in experiment [5], 7.65%; in experiment [6], 20.9%.
In the case of `C/C(C[n+]1ccccc1)=N\N=C(N)N`, the growth inhibition in experiment [1] is -18.8%; in experiment [2] it was -9.05%; in experiment [3] it was -43.8%; in experiment [4], -20.5%; in experiment [5], -5.35%; in experiment [6], -9.2%.
Turning to `COc1cc(C2C3=C(COC3=O)Oc3cc4c(cc32)OCO4)cc(OC)c1OC` (stereo unspecified), the growth inhibition was -3.15% in experiment [1]; 24.1% in experiment [2]; -8.35% in experiment [3]; 14.2% in experiment [4]; -12.2% in experiment [5]; 3.5% in experiment [6].
Take `CN(C)CCNC(=O)c1cccc2c1Oc1cccc([N+](=O)[O-])c1O2`: the growth inhibition in experiment [1] is -12.7%; in experiment [2], -14.1%; in experiment [3] it was -9.85%; in experiment [4] it was 14.4%; in experiment [5], -12.1%; in experiment [6], -34.3%.
Turning to `Cc1ccc(Cl)cc1NC(=O)Nc1ccc(Cl)c(Cl)c1`, the growth inhibition in experiment [1] was -13.1%; in experiment [2], -11.1%; in experiment [3], -4.25%; in experiment [4], -4.5%; in experiment [5], 18.2%; in experiment [6], -4.75%.
Turning to `CC(=O)Nc1ccc(S(=O)(=O)c2ccc(NC(C)=O)cc2)cc1`, the growth inhibition in experiment [1] was -10.6%; in experiment [2], -10.1%; in experiment [3], -48.5%; in experiment [4], -6.2%; in experiment [5], -26.5%; in experiment [6], -40.8%.
For `O=C1/C(=C/c2ccc(F)cc2)CC/C1=C\c1ccc(F)cc1`, the growth inhibition in experiment [1] was -10.5%; in experiment [2], -12.1%; in experiment [3], -2.85%; in experiment [4], -2.55%; in experiment [5], -13.8%; in experiment [6], -9.3%.
With `CN1CCN(C(=O)NC(C)(C)C)CC1`, the growth inhibition in experiment [1] was -1.45%; in experiment [2] it was -6.6%; in experiment [3], -8.35%; in experiment [4], -88.8%; in experiment [5], -1.9%; in experiment [6], -17.7%.
On to `COC(=O)c1ccccc1C1CN=NC12Cc1cc(C)ccc1C2=O` (stereo unspecified), for which the growth inhibition in experiment [1] was -3.25%; in experiment [2], 14.2%; in experiment [3], -10.4%; in experiment [4], -34.4%; in experiment [5], -3.5%; in experiment [6] it was -14.8%.
For the compound `O=C(Nc1ccc(Cl)cc1)OCCN(CCOC(=O)Nc1ccc(Cl)cc1)C(=O)Nc1ccc(Cl)cc1`, the growth inhibition was 19.3% in experiment [1]; -19.1% in experiment [2]; 1.65% in experiment [3]; -3.25% in experiment [4]; -7.8% in experiment [5]; 9.15% in experiment [6].
Consider `COc1ccc(C(C)Nc2cc(OC)c(OC)c(OC)c2)cc1` (stereo unspecified), for which the growth inhibition in experiment [1] is -20.2%; in experiment [2], -14.1%; in experiment [3] it was -3.15%; in experiment [4] it was 5.5%; in experiment [5], -10.3%; in experiment [6] it was -15.1%.
Take `O=C(CC(=O)C(=O)CC(=O)OCc1ccccc1)OCc1ccccc1`: the growth inhibition in experiment [1] is 15%; in experiment [2], -19.9%; in experiment [3] it was -0.3%; in experiment [4], 11.9%; in experiment [5] it was -21.3%; in experiment [6] it was 2.55%.
In the case of `CCN(CC)Cc1cc(Nc2c3ccc([N+](=O)[O-])cc3nc3ccc(OC)cc23)ccc1O`, the growth inhibition in experiment [1] was 83.3% (active); in experiment [2], 60.4%; in experiment [3], 56%; in experiment [4], 54.5%; in experiment [5], 53.9%; in experiment [6], 65.3%.
Regarding `CC(=O)N/C(=C\c1ccc(Cc2nc3c([nH]2)C(=O)c2ccccc2C3=O)cc1)c1nc2c([nH]1)C(=O)c1ccccc1C2=O`, the growth inhibition in experiment [1] is -7.5%; in experiment [2] it was 12.4%; in experiment [3], 11.1%; in experiment [4], 23.7%; in experiment [5] it was 15.2%; in experiment [6], 33.1%.
